What all share (test): NCI-60 one-dose screen, 48 h (100 = growth as untreated, 0 = no growth, -100 = all killed)
What all share (details): 10 µM unless noted

For assay [1], the system named is SR leukemia.
Assay [2] concerns RPMI-8226 leukemia.
Assay [3] relates to OVCAR-8 ovarian.
The test system of assay [4] is OVCAR-5 ovarian.
For assay [5], the system named is OVCAR-4 ovarian.
Assay [6] deals with SK-OV-3 ovarian.
Assay [7] deals with IGROV1 ovarian.
The test system of assay [8] is HS 578T breast.
The test system of assay [9] is NCI/ADR-RES ovarian.

About 83,000 compounds went through this panel and 20% of them were active in at least one assay; those are over-represented in the sample as a whole.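 How to read the values: 0–100, growth inhibition (40 = 60% inhibited); 0, no net growth; -100 to 0, cell death (-40 = 40% of starting cells died; -100 = all dead).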 Unmarked numbers belong to inactive results. Active and inactive are the calls of the source. Rule for the calls: active = growth percent below 10; inactive = the rest.

Turning to `O=C(CCCCCCN1CC(=O)N2[C@@H](c3ccc(Cl)s3)c3[nH]c4ccccc4c3C[C@H]2C1=O)NO`, the growth in assay [1] was 14.7%; in assay [2] it was 17%; in [3], 38.5%; in assay [4] it was 39.3%; in assay [5], 64.6%; in assay [6], 78.7%. Moreover, the growth is -20.6% (active) in assay [7], 65.5% in [8] and 98.5% in assay [9].

Regarding `N#Cc1c(-c2ccc(F)cc2)cc(-c2c[nH]c3ccccc23)nc1-c1c[nH]c2ccccc12`, the growth is 89.1% in [1]; 101% in [2]; 100% in assay [3]; 109% in assay [4]; 101% in assay [5]; 96.9% in [6]. For the same compound, the growth was 102% in [7], 95.2% in assay [8] and 103% in [9].

Consider `Cc1ccc([C@H]2c3[nH]c4ccccc4c3C[C@H]3C(=O)N(CCCCCCC(=O)NO)CC(=O)N23)s1`, for which the growth in [1] was 23%; in assay [2], 27.9%; in assay [3], 44.4%; in [4] it was 52.8%; in assay [5] it was 79.5%; in assay [6] it was 86.3%. The growth in assay [7] is 55.7%; in assay [8] it was 76.6%; in assay [9], 94.3%.

For the compound `N#Cc1cccc(-c2cc(-c3ccc4c(c3)OCCO4)[nH]n2)c1`, the growth was 12.4% in assay [1]; 18.3% in [2]; 35.3% in [3]; 71.8% in assay [4]; 79.2% in assay [5]; 54.3% in assay [6]. Moreover, the growth in [7] was 36.5%; in assay [8], 40.1%; in assay [9], 20%.

Turning to `CN1CCC[C@]2(C)[C@H]3CC[C@@H]4[C@@H]5[C@H]6OC[C@@]5(CCC6(C)C)CC[C@@]4(C)[C@]3(C)CC[C@H]2C1(C)C`, the growth was 5.47% (active) in [1]; 30.2% in assay [2]; 22.3% in assay [3]; 103% in assay [4]; 86.9% in assay [5]; 118% in assay [6]. Also, the growth in assay [7] was 77.8%; in [8], 99%; in assay [9] it was 95.5%.

Consider `C#Cc1nc(/C=C\CCCCCCC(=O)NO)cs1`, for which the growth in [1] was -19.7% (active); in assay [2] it was -1.07% (active); in [3] it was 40.9%; in assay [4] it was 45.7%; in assay [5], 69.9%; in [6] it was 91.6%. The growth in assay [7] is -68.2% (active); in [8] it was 64.9%; in [9] it was 13.1%.

On to `O=C(N/N=C\c1ccc([N+](=O)[O-])cc1)c1ccc2nc(-c3ccc(Br)cc3)[nH]c2c1`, for which the growth was -3.17% (active) in [1]; 6.03% (active) in assay [2]; 13.5% in [3]; 44.8% in assay [4]; 21.3% in [5]; 45% in assay [6]. In addition, the results for the growth in [7], in assay [8] and in assay [9] were 18%, 23.2% and 71.4%, respectively.

Consider `CC(=O)/C(N=Nc1ccc2oc(=O)ccc2c1)=C(\C)O`, for which the growth in assay [1] was 9.76% (active); in [2], 12.3%; in [3] it was 25.1%; in [4] it was 50.8%; in assay [5] it was 50%; in [6] it was 37.1%. For the same compound, the growth in [7] is 32.4%; in assay [8], 63.1%; in assay [9], 13.3%.

For `CS(=O)(=O)c1ccc(/C(=N/N=C(N)N)c2ccc(Cl)cc2)cc1`, the growth in assay [1] was 35.1%; in assay [2] it was 101%; in assay [3], 103%; in [4], 99.7%; in assay [5] it was 98.4%; in assay [6], 87.2%. Moreover, the growth in [7] was 85.6%; in [8], 91.8%; in assay [9], 102%.

On to `COc1ccc(/C=N/NC(=O)c2c(N)nn(C)c2Nc2ccccc2)cc1`, for which the growth in [1] was 18.9%; in [2] it was 61.6%; in assay [3], 70.8%; in [4] it was 76.9%; in assay [5] it was 87%; in [6] it was 49.6%. Moreover, the growth in [7] was 39.6%; in assay [8] it was 38.1%; in [9] it was 33%.

Turning to `O=C1[C@@H]2Cc3c([nH]c4ccccc34)[C@H](c3ccc(Cl)cc3)N2C(=O)CN1C1CCN(Cc2ccccc2)CC1`, the growth in assay [1] was 4.81% (active); in [2], 21.8%; in assay [3], 64.4%; in assay [4], 85.5%; in assay [5], 54.4%; in assay [6], 89.6%. The growth in [7] was 43.3%; in [8], 65.5%; in assay [9], 52.6%.

`O=c1c2cc(-c3ccc(F)cc3F)ccc2n(O)c(=O)n1-c1cccc(C(F)(F)F)c1`: the growth in assay [1] was -0.936% (active); in assay [2], -19.1% (active); in assay [3], 12%; in assay [4] it was 42.3%; in assay [5], 31.7%; in assay [6], -14.5% (active). Further, the results for the growth in [7], in assay [8] and in assay [9] were 21.2%, -0.801% (active) and 3.16% (active), respectively.

As to `COc1ccc([C@@H]2C(=O)N(c3cc(OC)c(OC)c(OC)c3)[C@H]2c2ccc(OC)c(O)c2)cc1`, the growth in [1] was 20%; in assay [2], 13.1%; in assay [3], 10.6%; in assay [4] it was 32.4%; in assay [5], 58.9%; in assay [6], 30.3%. Moreover, the growth was 22.5% in assay [7], 14.9% in assay [8] and 13.6% in assay [9].

Turning to `O=C(/C=C/c1ccc(Cl)c(Cl)c1)Nc1ncc(Cc2ccc(Cl)c(Cl)c2)s1`, the growth is 38% in [1]; 81.2% in assay [2]; 44% in assay [3]; 59.6% in assay [4]; 34% in assay [5]; 77.1% in assay [6]. Moreover, the growth was 60.6% in assay [7], 76.4% in assay [8] and 52.8% in assay [9].

In the case of `COc1cccc(N2CCN(C3=C(Cl)C(=O)c4ncccc4C3=O)CC2)c1`, the growth is 4.42% (active) in [1]; 55.8% in assay [2]; 82.8% in [3]; 124% in assay [4]; 80.5% in assay [5]; 93.8% in assay [6]. The growth in assay [7] was 80.8%; in assay [8] it was 84.4%; in assay [9], 81.9%.

With `O=C(N/N=C\c1ccc(F)cc1)c1ccc2nc(-c3ccc(Br)cc3)[nH]c2c1`, the growth in [1] was 41.3%; in assay [2] it was 63.5%; in assay [3], 27.4%; in assay [4] it was 63.3%; in [5], 12.5%; in assay [6], 90.9%. The growth was 3.87% (active) in assay [7], 36.1% in assay [8] and 68.2% in assay [9].

In the case of `CC(=O)c1c([Si](C)(C)C)c2cc(C#N)ccn2c1C(=O)c1ccc(Br)cc1`, the growth in assay [1] was 87.9%; in assay [2], 92.1%; in [3] it was 94.8%; in assay [4], 79%; in [5] it was 76.2%; in [6] it was 98.3%. Further, the growth was 68.7% in assay [7], 79.3% in assay [8] and 88.6% in assay [9].

On to `O=C1c2ccccc2C23C(=C(c4cncnc4)c4ccccc42)CCCN13` (stereo unspecified), for which the growth in assay [1] is 96.1%; in assay [2], 103%; in assay [3], 104%; in assay [4], 96.5%; in [5], 93.3%; in assay [6], 118%. In addition, the growth is 107% in [7], 95% in [8] and 103% in assay [9].

Consider `Cc1cc(=O)oc2cc(OCCCOc3ccc(/C=C/C(=O)Nc4ccc(Br)cc4)cc3)ccc12`, for which the growth is 51.8% in assay [1]; 75.6% in assay [2]; 83.9% in [3]; 95.4% in assay [4]; 105% in assay [5]; 98.2% in assay [6]. The growth in assay [7] was 72.7%; in assay [8], 76.3%; in assay [9], 64.6%.

Source of the values: PubChem BioAssay (NCI).
